Test results taken from the supplement of paper PMC11732987, “Enantioselective OTUD7B fragment discovery through chemoproteomics screening and high-throughput optimisation” (Communications Chemistry, 2025).

Tests used:
Assay in all cases: log2 ratio of Biotin-Ahx-Ub-VS probe labelling (fragment/DMSO); higher = less target engagement (more negative = stronger competition), active = hit call of the paper (q ≤ 0.05, log2 ratio ≤ -1)
Details in all cases: compound concentration: 200 uM; treatment time: 3 h
USP34 = USP34 (UniProt Q70CQ2)
Chain of USP34 (Q70CQ2 whole entry, the tested form may be a part): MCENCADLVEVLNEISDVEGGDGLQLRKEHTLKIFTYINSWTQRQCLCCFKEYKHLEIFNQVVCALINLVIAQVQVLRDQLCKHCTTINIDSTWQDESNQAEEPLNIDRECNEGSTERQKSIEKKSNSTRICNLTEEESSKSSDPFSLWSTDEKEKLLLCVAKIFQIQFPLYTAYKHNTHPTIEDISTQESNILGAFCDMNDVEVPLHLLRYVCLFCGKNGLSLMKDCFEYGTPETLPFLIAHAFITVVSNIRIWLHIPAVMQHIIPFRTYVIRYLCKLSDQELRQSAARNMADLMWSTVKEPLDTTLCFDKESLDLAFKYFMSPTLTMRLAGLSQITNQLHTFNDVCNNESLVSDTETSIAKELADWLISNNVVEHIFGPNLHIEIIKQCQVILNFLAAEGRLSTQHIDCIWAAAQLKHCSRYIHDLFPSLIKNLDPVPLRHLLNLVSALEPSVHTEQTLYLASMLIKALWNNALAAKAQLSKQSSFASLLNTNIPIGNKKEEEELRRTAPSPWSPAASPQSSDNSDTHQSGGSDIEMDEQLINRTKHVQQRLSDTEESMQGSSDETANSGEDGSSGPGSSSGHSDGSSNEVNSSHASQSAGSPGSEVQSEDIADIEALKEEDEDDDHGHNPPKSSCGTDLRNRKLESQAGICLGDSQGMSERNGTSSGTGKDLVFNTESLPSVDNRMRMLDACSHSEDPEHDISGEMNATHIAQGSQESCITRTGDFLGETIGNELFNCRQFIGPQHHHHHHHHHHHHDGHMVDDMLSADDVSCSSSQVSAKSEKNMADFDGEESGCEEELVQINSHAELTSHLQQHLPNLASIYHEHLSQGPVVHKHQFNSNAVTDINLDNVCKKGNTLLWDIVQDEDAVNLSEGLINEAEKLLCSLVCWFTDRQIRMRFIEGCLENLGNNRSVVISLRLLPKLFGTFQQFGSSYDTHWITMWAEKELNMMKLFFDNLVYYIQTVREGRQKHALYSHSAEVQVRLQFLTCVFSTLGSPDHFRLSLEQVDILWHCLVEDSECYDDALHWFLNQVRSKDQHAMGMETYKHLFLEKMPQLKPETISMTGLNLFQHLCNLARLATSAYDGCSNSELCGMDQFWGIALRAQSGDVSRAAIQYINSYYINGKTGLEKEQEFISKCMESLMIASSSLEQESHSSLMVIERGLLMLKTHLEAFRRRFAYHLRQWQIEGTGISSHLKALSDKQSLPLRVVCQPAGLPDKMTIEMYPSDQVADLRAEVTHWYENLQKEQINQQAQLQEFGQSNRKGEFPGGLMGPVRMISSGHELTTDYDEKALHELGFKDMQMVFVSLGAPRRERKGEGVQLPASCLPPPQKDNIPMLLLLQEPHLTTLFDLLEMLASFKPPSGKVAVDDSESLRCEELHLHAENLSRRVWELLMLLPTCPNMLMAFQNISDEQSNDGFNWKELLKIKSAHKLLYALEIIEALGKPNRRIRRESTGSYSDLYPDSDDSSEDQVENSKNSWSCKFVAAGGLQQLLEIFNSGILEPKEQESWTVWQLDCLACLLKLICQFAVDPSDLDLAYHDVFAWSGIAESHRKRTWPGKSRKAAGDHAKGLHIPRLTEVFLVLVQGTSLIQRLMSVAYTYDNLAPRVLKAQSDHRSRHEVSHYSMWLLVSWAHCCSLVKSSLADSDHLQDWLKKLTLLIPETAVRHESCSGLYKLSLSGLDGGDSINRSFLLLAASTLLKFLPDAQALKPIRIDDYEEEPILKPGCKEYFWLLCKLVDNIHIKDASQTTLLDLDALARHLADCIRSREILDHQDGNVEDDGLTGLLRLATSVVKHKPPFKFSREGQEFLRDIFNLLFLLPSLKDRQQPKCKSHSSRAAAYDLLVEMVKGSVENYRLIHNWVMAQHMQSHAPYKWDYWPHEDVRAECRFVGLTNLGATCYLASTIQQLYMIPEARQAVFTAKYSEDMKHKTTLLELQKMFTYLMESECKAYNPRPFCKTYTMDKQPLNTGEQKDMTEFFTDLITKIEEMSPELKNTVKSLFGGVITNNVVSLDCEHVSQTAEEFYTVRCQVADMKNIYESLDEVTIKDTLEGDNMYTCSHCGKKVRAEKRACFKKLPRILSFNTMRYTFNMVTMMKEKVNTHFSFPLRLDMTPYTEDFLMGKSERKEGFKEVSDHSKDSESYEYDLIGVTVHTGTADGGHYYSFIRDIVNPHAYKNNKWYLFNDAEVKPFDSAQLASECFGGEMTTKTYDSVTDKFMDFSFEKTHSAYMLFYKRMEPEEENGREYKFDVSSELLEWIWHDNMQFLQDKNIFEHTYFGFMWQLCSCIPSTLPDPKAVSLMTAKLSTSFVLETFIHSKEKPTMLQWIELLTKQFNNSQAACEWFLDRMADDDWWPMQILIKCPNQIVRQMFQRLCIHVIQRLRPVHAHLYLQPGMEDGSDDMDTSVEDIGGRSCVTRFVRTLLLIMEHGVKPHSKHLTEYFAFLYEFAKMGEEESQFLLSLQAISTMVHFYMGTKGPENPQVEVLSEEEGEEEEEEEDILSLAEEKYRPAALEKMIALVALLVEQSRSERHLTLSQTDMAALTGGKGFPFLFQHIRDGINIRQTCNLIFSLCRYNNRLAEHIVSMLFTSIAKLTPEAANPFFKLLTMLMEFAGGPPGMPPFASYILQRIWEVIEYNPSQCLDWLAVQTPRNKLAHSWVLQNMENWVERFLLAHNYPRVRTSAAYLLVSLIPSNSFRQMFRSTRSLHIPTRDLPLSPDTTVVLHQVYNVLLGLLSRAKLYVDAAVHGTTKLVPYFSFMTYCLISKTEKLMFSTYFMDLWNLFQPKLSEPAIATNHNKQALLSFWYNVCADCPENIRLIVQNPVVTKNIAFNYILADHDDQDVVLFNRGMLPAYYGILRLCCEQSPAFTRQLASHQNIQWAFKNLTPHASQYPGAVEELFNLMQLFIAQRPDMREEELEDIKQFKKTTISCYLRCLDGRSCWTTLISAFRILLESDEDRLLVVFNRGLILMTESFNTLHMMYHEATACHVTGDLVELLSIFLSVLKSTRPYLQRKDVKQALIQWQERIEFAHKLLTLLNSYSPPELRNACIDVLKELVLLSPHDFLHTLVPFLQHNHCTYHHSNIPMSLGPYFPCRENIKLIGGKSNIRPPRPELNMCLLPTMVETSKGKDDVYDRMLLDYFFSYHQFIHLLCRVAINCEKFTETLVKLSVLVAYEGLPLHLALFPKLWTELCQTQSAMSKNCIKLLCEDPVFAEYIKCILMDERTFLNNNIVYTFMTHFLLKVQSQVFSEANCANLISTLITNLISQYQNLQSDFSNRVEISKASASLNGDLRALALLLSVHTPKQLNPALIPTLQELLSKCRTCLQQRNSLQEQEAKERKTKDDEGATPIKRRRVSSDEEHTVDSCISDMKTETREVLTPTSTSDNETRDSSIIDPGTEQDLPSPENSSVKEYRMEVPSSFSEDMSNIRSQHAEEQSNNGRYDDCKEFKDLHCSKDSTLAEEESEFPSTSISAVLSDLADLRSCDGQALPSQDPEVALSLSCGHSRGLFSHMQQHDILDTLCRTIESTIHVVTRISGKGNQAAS
Summary of the method: (§1)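 Labelled DUBs from HEK293T lysate were NeutrAvidin-enriched, digested with LysC and trypsin, and run by diaPASEF LC-MS/MS. Before that, each 495 µg sample in Tris/CHAPS/IGEPAL buffer with protease inhibitors was treated in triplicate with fragment at 200 µM or vehicle for 3 h, then with Biotin-Ahx-Ub-VS at 0.5 µM final for 1 h. Values are average log2 ratios of fragment over vehicle by unpaired t-test, based on global-median-normalised Spectronaut label-free quantities from proteins with ≥2 unique peptides.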

USP36 = target: T1, USP36 (UniProt Q9P275)
T1 sequence (whole entry): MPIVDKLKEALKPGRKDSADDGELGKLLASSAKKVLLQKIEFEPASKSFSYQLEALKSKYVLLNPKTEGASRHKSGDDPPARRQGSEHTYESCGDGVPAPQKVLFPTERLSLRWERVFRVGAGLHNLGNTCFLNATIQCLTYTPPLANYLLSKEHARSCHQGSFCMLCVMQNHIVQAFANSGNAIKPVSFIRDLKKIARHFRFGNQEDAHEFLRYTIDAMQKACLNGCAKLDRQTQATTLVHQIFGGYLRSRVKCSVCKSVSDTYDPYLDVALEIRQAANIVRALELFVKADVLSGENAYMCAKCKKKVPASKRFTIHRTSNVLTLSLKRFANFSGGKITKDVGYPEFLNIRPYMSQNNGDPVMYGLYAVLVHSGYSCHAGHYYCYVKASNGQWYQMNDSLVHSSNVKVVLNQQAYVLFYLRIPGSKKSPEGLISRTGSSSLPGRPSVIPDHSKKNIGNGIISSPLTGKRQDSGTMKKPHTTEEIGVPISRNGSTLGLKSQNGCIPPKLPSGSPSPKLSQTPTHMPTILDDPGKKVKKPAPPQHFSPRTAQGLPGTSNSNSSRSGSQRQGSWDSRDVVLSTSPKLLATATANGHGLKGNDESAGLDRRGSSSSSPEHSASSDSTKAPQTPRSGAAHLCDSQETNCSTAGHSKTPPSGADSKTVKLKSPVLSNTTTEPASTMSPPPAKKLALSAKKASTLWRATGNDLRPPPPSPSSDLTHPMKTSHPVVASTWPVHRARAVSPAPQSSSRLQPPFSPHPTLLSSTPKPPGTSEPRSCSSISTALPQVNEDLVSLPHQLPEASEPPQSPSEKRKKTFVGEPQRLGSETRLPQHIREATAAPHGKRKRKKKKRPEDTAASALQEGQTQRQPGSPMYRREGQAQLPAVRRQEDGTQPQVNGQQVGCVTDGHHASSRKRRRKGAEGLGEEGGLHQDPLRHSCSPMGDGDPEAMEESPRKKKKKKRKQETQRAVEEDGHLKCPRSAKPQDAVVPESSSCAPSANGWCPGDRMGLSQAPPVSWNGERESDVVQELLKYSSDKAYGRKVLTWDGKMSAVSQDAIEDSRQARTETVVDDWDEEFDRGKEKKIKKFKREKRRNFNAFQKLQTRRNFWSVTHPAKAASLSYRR
Summary of the method: as §1

USP38 = target: T2, USP38 (UniProt Q8NB14)
T2 sequence (whole entry): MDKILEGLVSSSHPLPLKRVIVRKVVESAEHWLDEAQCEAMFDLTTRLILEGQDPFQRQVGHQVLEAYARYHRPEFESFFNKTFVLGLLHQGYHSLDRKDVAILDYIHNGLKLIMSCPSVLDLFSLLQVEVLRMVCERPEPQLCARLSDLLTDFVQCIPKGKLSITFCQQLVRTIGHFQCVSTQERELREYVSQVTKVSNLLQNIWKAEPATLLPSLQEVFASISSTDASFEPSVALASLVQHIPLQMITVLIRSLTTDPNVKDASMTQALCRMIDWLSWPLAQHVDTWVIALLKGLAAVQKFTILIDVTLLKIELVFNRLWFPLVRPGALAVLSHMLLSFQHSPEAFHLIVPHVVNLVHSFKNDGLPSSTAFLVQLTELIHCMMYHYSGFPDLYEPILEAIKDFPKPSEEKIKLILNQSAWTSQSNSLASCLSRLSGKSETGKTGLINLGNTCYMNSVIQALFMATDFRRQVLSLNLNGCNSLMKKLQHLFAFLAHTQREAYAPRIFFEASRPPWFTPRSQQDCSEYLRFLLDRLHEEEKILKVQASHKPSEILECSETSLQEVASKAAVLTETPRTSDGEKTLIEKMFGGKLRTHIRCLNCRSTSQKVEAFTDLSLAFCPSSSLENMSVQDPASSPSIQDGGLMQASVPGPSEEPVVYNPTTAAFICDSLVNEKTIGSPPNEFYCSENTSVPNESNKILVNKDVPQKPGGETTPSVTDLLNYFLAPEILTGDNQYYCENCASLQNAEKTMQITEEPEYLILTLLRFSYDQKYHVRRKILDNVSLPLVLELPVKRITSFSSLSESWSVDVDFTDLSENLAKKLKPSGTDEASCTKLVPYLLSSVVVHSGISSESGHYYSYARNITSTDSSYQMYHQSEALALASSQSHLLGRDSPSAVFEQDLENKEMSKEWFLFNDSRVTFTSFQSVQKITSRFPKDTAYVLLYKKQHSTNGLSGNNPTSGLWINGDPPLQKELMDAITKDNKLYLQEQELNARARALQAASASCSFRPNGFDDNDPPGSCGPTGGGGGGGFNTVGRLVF
Summary of the method: as §1

USP39 = target: T3, USP39 (UniProt Q53GS9)
T3 sequence (whole entry): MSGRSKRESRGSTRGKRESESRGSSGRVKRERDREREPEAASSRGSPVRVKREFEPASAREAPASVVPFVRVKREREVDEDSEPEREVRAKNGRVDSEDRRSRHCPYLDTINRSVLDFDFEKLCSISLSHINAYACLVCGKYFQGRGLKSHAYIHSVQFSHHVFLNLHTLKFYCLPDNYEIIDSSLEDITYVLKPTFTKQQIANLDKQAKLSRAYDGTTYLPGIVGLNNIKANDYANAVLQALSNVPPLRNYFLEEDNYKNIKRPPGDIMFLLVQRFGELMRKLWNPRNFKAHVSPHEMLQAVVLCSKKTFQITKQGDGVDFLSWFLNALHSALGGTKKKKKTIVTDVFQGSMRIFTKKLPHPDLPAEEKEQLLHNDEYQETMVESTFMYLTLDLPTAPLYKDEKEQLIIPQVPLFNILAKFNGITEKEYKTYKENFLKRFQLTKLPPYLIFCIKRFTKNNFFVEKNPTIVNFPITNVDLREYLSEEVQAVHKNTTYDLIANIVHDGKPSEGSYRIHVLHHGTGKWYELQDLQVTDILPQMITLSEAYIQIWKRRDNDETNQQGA
Summary of the method: as §1

USP4 = target: T4, USP4 (UniProt Q13107)
T4 sequence (whole entry): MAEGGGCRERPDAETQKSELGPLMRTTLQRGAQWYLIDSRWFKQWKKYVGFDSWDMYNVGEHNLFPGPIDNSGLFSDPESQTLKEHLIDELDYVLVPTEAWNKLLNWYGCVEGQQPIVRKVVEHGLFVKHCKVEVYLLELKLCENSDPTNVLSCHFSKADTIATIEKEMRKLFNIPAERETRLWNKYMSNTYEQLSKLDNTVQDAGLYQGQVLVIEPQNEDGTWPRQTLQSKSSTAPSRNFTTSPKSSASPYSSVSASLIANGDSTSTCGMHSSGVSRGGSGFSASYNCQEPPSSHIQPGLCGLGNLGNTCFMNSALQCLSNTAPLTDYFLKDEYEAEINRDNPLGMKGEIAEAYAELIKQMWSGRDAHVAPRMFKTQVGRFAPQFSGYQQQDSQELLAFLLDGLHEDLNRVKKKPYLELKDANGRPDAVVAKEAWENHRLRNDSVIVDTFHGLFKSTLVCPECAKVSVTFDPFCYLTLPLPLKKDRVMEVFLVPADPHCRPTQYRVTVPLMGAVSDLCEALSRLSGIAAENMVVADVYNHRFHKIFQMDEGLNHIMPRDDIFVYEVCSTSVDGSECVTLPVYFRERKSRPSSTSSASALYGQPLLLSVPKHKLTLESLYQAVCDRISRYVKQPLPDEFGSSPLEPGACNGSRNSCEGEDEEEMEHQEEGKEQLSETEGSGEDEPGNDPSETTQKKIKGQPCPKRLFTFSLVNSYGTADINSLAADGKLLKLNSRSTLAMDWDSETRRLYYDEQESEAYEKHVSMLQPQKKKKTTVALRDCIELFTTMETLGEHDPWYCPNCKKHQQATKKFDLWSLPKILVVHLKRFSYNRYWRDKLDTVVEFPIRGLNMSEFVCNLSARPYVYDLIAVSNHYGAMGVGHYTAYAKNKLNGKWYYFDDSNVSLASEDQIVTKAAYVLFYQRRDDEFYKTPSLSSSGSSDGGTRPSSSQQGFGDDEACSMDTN
Summary of the method: as §1

Measured: log2 ratio of Biotin-Ahx-Ub-VS probe labelling

O=C(CCl)N1CCc2nc[nH]c2C1c1ccc(Cl)cc1 (stereo not given)
inactive: USP34 -0.355 | USP36 -0.00322 | USP38 -0.0469 | USP39 0.0317 | USP4 -0.375
